Measurements as given in PubChem BioAssay.
Activity calls are given as the source filed them.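 The calls were made as follows, unless noted: active = efflux inhibition above 0.42, the validation set average plus 4 SD; inconclusive = no clear call, values can overlap the other calls; inactive = the rest.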

Tests used:
[1] = inhibitors of CD8+ T cell-vesicle binding, pilot screen, LFA-1/ICAM-1 modulator project, MLPCN validation set, flow cytometry (AID 2523;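 active = response below a set limit, under 55% cells CD8-positive and vesicle-bound, and CD8 cells' 90th-percentile brightness under 279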;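 as to vesicle binding response: mean PE anti-B7-1 fluorescence of CD8+ cells relative to row control; 100% = QL9-loaded vesicles with DMSO vehicle in the same plate row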); details: 2C mouse CD8+ T cells, at 7 µM, stronger effect = lower value; double positive events: measured here: CD8+/vesicle+ event percentage
[2] = target: Integrin beta-1 (Homo sapiens) + Integrin alpha-4 (Homo sapiens) (UniProt P13612+P05556); assay: inhibition of HUTS-21 binding to VLA-4, pilot screen, VLA-4 allosteric modulator project, U937 cells, HUTS-21 mAb, flow cytometry, validation set (AID 2674;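 active = inhibition above 50%, about 3 SD of the validation set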;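 also: antibody binding induced by the VLA-4 ligand LDV present at three times its Kd; 0% = LDV ligand with antibody and no compound and 100% = antibody without LDV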); details: HUTS-21 LIBS mAb binding, at 6.7 µM, stronger effect = higher value, binding induced by LDV ligand
[3] = superoxide lowering in aged yeast cells, pilot screen, validation compound set (AID 2706;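 active = superoxide response below 65% of plate, a cut near 3 SD across the whole screen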;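 also: yeast exposed to compound for one week at 30 degrees C before staining; 100% = mean of all compound wells on the same plate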); details: S. cerevisiae aging, superoxide DHE fluorescence; at 10 µM, stronger effect = lower value
[4] = target: Beta-adrenergic receptor kinase 1 (Homo sapiens) (UniProt P25098); assay: GRK2 binders displacing RNA aptamer, biochemical, validation, human GRK2, bead flow cytometry (AID 488806;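 active = aptamer binding inhibition above 30%, about 3 SD of noise from non-fluorescent compounds; inactive = inhibition at or below 30%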); details: bead-bound GRK2, FAM-aptamer displacement, at 10 µM, stronger effect = higher value
[5] = target: AP-2 complex subunit beta (Homo sapiens) (UniProt P63010); assay: inhibitors of arrestin peptide binding to AP2, pilot screen, biochemical, validation set, GST-AP2 beads, flow cytometry (AID 504541;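 active = inhibition above 54%, about 3 SD of non-fluorescent compounds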;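 also: AP2 carries R879A mutation and is captured from E. coli lysate; bead-bound FITC arrestin peptide fluorescence measuring arrestin peptide binding to AP2; 0% = DMSO wells and 100% = excess unlabeled arrestin peptide control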); details: FITC arrestin peptide, at 10 µM, stronger effect = higher value, AP2 beta2 appendage fragment, R879A mutant
[6] = yeast V-ATPase proton transport modulators, S. cerevisiae, pHLuorin, HTS validation (AID 504600; in the data active = response above about 15%;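 also: plate controls were DMSO for no effect and reference compound for full effect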); details: S. cerevisiae pHLuorin cytosolic pH, at 10 µM, stronger effect = higher value
[7] = test system: anti-desmoglein-3 scFv antibody binding to human DSG3; assay: inhibitors of anti-DSG3 scFv binding to DSG3, pilot screen, biochemical, validation compound set, bead-based, flow cytometry (AID 588368;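 active = binding below the plate cutoff, the plate median minus 3 SD, with a reading above zero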;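 also: signal is the median channel fluorescence of bead-bound GFP antibody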); details: Protein G beads, DSG3-Fc, scFv-GFP binding, at 10 µM, stronger effect = lower value
[8] = inhibitors of fungal efflux pumps CDR1, CDR2, MDR1, pilot screen, validation compound set, multiplex, phenotypic (AID 588506);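 also: Nile Red retained in cells so higher fluorescence means more efflux inhibition; 0 = negative control wells and 1 = enniatin B 25 µM full block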; details: S. cerevisiae pump-expressing triplex, Nile Red efflux flow cytometry; at 10 µM; stronger effect = higher value; the pumps come from Candida albicans
[9] = target: ATP-binding cassette sub-family B member 6 (Homo sapiens) (UniProt Q9NP58); assay: ABCB6 transporter inhibitors, pilot screen, K562-ABCB6 cells, flow cytometry, validation set (AID 588550;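 active = inhibition above the screen-wide mean plus 3 SD, about 51%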;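 also: 0% = DMSO wells and 100% = benzethonium chloride 70 µM positive control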); details: K562-ABCB6 porphyrin accumulation, 1 h, at 10 µM, stronger effect = higher value
[10] = promoters of myeloid differentiation in arrested cells, primary screen, cell-based, GFP/MAC1 double positive, flow cytometry, validation set (AID 588685;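 active = differentiation response of at least 50%, scaled between solvent and reference control, from cells with both markers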;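 also: compound exposure lasts four days before antibody staining and flow analysis; 0% = DMSO wells and 100% = 5 µM fulvestrant positive control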); details: ER-HoxA9 marrow cells, stronger effect = higher value, normalized: vehicle 0, fulvestrant 100
[11] = target: Beta-2 adrenergic receptor (Homo sapiens) (UniProt P07550); assay: beta2AR agonists driving receptor internalization, pilot screen, cell-based, FAP fluorogen, flow cytometry, validation set (AID 504459;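 active = percent response above 42, roughly 3 SD of non-fluorescent test compounds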;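 also: agonist-driven loss of surface beta2AR via internalization measured by FAP dye flow cytometry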); details: Am2.2-beta2AR cells, FAP surface receptor flow cytometry; at 10 µM; stronger effect = higher value
Chain of Beta-2 adrenergic receptor (Homo sapiens) (P07550 whole entry, looked up): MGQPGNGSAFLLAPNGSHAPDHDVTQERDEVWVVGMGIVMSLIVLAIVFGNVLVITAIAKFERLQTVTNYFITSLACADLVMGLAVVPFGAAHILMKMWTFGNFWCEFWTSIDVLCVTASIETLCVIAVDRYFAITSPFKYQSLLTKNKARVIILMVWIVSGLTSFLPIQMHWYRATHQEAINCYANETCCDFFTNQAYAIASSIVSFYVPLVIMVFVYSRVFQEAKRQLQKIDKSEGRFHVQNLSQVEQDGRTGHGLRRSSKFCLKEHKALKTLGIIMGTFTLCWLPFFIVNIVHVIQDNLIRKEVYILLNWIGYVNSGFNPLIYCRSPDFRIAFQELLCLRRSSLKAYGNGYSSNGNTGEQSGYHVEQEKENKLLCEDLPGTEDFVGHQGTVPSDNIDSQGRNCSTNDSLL

Chain of ATP-binding cassette sub-family B member 6 (Homo sapiens) (Q9NP58 whole entry, looked up): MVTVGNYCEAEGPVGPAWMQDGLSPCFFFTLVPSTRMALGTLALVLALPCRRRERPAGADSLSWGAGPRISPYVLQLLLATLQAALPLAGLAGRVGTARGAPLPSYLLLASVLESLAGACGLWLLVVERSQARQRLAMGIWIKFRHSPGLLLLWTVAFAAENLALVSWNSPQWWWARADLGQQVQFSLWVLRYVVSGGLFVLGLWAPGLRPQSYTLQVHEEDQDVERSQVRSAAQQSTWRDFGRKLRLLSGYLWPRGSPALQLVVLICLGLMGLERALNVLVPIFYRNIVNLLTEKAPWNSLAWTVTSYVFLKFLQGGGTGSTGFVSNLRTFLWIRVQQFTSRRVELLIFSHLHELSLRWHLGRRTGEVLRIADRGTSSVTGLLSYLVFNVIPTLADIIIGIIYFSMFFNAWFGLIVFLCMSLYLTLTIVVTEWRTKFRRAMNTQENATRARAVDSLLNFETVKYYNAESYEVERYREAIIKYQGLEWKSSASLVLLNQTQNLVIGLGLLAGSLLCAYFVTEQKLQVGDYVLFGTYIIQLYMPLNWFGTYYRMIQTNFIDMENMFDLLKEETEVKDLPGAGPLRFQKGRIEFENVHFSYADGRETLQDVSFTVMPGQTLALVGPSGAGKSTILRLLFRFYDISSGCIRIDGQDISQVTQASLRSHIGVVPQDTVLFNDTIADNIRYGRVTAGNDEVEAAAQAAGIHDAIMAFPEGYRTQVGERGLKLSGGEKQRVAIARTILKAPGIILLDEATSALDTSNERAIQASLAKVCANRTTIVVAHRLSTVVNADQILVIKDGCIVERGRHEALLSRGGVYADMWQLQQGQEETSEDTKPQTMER
Chain of Beta-adrenergic receptor kinase 1 (Homo sapiens) (P25098 whole entry, looked up): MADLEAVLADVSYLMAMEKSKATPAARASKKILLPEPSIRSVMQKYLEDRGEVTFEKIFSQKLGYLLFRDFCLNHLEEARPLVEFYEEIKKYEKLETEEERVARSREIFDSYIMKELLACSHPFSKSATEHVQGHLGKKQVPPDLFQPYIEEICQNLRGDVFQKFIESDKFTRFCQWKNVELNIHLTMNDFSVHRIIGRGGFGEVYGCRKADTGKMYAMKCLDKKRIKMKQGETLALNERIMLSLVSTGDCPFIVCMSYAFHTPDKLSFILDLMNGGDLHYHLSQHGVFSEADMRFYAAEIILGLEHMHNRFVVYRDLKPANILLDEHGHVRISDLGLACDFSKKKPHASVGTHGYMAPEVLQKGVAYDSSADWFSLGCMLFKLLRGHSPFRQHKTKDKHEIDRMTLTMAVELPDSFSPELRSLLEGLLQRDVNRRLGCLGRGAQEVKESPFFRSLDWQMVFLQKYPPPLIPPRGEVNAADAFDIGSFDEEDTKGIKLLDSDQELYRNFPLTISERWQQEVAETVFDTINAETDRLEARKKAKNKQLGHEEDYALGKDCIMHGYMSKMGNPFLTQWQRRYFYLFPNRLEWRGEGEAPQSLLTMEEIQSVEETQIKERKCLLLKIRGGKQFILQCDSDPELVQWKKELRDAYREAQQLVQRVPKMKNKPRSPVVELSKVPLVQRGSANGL
Chain of AP-2 complex subunit beta (Homo sapiens) (P63010 whole entry, looked up, the tested form may be a part, one chain of several): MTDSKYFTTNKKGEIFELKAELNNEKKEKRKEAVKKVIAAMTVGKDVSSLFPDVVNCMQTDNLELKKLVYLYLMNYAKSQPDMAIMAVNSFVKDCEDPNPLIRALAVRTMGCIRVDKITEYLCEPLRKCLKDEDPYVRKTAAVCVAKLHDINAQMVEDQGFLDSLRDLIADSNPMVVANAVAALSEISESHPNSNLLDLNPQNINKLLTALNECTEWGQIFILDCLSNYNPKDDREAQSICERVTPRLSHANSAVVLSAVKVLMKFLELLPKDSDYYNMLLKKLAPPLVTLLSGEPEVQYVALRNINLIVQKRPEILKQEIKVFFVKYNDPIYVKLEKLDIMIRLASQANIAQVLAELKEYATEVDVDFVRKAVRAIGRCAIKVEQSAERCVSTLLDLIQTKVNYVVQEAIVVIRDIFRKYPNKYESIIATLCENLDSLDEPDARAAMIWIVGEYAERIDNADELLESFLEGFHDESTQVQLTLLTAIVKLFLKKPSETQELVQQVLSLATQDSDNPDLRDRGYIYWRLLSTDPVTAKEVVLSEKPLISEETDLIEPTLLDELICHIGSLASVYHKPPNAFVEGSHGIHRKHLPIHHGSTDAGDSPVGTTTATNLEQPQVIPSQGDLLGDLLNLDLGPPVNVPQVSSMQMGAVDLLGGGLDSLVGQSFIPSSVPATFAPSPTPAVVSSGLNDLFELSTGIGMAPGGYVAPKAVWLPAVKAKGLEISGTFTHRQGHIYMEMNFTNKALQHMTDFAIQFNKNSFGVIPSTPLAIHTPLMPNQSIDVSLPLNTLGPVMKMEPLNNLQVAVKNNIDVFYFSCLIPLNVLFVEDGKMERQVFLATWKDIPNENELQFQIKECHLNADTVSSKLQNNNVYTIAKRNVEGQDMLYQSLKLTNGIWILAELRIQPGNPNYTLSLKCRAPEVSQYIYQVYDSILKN
Chain of Integrin beta-1 (Homo sapiens) + Integrin alpha-4 (Homo sapiens) (P05556 whole entry, looked up): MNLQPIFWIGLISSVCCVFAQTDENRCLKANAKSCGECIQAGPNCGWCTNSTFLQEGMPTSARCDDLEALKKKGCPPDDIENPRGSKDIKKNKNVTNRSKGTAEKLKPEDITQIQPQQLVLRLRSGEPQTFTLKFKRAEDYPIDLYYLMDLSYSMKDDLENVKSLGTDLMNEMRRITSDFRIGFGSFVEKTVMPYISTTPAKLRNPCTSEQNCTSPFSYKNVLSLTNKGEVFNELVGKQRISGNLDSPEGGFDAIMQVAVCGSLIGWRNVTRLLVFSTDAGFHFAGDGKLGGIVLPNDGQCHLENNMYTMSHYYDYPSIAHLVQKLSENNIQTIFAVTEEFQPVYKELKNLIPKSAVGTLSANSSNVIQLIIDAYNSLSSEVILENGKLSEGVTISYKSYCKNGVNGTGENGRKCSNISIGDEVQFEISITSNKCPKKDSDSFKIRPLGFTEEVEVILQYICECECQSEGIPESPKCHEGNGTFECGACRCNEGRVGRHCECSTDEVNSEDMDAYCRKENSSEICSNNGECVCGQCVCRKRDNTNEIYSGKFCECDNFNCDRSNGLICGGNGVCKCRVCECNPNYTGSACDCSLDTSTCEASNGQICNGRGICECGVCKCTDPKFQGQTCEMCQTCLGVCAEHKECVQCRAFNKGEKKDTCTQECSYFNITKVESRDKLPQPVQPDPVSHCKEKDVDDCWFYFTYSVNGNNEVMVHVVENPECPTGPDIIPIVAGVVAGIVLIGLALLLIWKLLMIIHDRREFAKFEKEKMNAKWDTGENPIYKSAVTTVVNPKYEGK
Chain of Integrin beta-1 (Homo sapiens) + Integrin alpha-4 (Homo sapiens) (P13612 whole entry, looked up): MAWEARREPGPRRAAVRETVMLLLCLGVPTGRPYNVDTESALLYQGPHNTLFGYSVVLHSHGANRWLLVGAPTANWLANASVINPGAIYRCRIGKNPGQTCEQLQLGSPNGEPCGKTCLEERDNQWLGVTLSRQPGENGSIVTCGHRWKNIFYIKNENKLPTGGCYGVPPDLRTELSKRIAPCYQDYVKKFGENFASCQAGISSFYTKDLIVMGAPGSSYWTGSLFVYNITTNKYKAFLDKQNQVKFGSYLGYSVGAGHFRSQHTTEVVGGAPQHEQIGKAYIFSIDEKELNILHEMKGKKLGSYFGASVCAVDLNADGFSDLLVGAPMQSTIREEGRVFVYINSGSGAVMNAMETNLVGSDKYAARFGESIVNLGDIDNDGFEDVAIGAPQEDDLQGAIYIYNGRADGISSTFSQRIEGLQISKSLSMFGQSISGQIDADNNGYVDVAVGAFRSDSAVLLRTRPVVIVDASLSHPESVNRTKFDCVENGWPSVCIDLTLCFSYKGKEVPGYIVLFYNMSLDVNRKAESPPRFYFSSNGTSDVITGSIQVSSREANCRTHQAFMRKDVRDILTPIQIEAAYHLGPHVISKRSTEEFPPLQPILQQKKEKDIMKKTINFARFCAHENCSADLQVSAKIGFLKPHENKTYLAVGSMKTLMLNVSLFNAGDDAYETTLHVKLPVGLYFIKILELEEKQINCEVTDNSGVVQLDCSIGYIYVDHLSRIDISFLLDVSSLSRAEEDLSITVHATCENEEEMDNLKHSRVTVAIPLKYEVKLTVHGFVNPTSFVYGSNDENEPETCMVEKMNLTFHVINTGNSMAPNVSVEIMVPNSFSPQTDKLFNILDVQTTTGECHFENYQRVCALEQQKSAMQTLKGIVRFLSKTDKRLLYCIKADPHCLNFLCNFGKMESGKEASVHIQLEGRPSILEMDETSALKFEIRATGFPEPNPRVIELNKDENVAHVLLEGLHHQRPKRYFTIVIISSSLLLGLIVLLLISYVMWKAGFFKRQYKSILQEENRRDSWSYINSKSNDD

COc1ccc(CNC(=O)c2cc3c(=O)n4ccccc4nc3n(Cc3cccnc3)c2=N)cc1
double positive events [1]: 60.5%
vesicle binding response [1]: 131% (inactive)
inhibition [2]: -2.11% (inactive)
superoxide response (% of plate) [3]: 92.2% (inactive)
aptamer binding inhibition [4]: -6% (inactive)
inhibition [5]: -0.26% (inactive)
response [6]: 3.99% (inactive)
binding (% of control) [7]: 112% (inactive)
efflux inhibition (fraction of control) [8]: 0.22 (inactive)
inhibition [9]: 4% (inactive)
differentiation response [10]: -9.89% (inactive)

C/C(NC(=O)c1cccs1)=C1\C(=O)C[C@@H]2[C@H]1C2(C)C
double positive events [1]: 56.1%
vesicle binding response [1]: 193% (inactive)
inhibition [2]: 0.59% (inactive)
superoxide response (% of plate) [3]: 102% (inactive)
aptamer binding inhibition [4]: -8% (inactive)
response [11]: -39.8% (inactive)
inhibition [5]: -13% (inactive)
response [6]: -6.85% (inactive)
binding (% of control) [7]: 105% (inactive)
efflux inhibition (fraction of control) [8]: -0.04 (inactive)
inhibition [9]: 9% (inactive)
differentiation response [10]: -11.9% (inactive)

Nc1cccc2nc3ccccc3cc12
double positive events [1]: 60.9%
vesicle binding response [1]: 235% (inactive)
inhibition [2]: 9.1% (inactive)
superoxide response (% of plate) [3]: 113% (inactive)
aptamer binding inhibition [4]: 3% (inactive)
response [11]: 2.19% (inactive)
inhibition [5]: 2.41% (inactive)
response [6]: -17.4% (inactive)
binding (% of control) [7]: 102% (inactive)
efflux inhibition (fraction of control) [8]: -0.04 (inactive)
inhibition [9]: 2% (inactive)
differentiation response [10]: -6.96% (inactive)

COc1ccc(C(=O)OCc2cc3cccc(C)c3[nH]c2=O)cc1
double positive events [1]: 49.3%
vesicle binding response [1]: 163% (inactive)
inhibition [2]: 5.36% (inactive)
superoxide response (% of plate) [3]: 112% (inactive)
aptamer binding inhibition [4]: 0% (inactive)
inhibition [5]: 8.12% (inactive)
response [6]: -29% (inactive)
binding (% of control) [7]: 96.4% (inactive)
efflux inhibition (fraction of control) [8]: 0.06 (inactive)
inhibition [9]: 8% (inactive)
differentiation response [10]: -29.3% (inactive)

Cc1nc(N[C@@H](Cc2c[nH]c3ccccc23)C(=O)O)c2oc3ccccc3c2n1
double positive events [1]: 62.1%
vesicle binding response [1]: 218% (inactive)
inhibition [2]: -0.24% (inactive)
superoxide response (% of plate) [3]: 104% (inactive)
aptamer binding inhibition [4]: 0% (inactive)
inhibition [5]: -8.46% (inactive)
response [6]: -0.92% (inactive)
binding (% of control) [7]: 102% (inactive)
efflux inhibition (fraction of control) [8]: -0.24 (inactive)
inhibition [9]: 9% (inactive)
differentiation response [10]: -9.89% (inactive)

CSc1ccc2c(c1)N(CCC1CCCCN1C)c1ccccc1S2 (centres undefined)
double positive events [1]: 66.7%
vesicle binding response [1]: 166% (inactive)
inhibition [2]: 27.1% (inactive)
superoxide response (% of plate) [3]: 88.6% (inactive)
aptamer binding inhibition [4]: -7% (inactive)
response [11]: 60.7% (active)
inhibition [5]: 0.21% (inactive)
response [6]: -0.24% (inactive)
binding (% of control) [7]: 106% (inactive)
efflux inhibition (fraction of control) [8]: -0.145 (inactive)
differentiation response [10]: 11.5% (inactive)

C[C@]12CCC(=O)C=C1CC[C@@H]1[C@@H]2CC[C@@]2(C)[C@H]1CC[C@]2(O)C(=O)CO
double positive events [1]: 54.2%
vesicle binding response [1]: 143% (inactive)
inhibition [2]: 5.36% (inactive)
superoxide response (% of plate) [3]: 96.8% (inactive)
aptamer binding inhibition [4]: 4% (inactive)
inhibition [5]: -3.62% (inactive)
response [6]: 1.37% (inactive)
binding (% of control) [7]: 96.2% (inactive)
efflux inhibition (fraction of control) [8]: -0.31 (inactive)
inhibition [9]: 4% (inactive)
differentiation response [10]: -3.43% (inactive)

COc1ccc(CC(=O)N2CC3(C)CC2CC(C)(C)C3)cc1OC (centres undefined)
double positive events [1]: 64.1%
vesicle binding response [1]: 255% (inactive)
inhibition [2]: -5.89% (inactive)
superoxide response (% of plate) [3]: 91.8% (inactive)
aptamer binding inhibition [4]: 1% (inactive)
response [11]: -7.91% (inactive)
inhibition [5]: -2.57% (inactive)
response [6]: 1.81% (inactive)
binding (% of control) [7]: 102% (inactive)
efflux inhibition (fraction of control) [8]: 0.44 (active)
inhibition [9]: 3% (inactive)
differentiation response [10]: 5.6% (inactive)

NS(=O)(=O)c1cc2c(cc1C(F)(F)F)NCNS2(=O)=O
double positive events [1]: 80.6%
vesicle binding response [1]: 205% (inactive)
inhibition [2]: 10.8% (inactive)
superoxide response (% of plate) [3]: 92.9% (inactive)
aptamer binding inhibition [4]: 5% (inactive)
response [11]: -9.47% (inactive)
inhibition [5]: 1.9% (inactive)
response [6]: 1.35% (inactive)
binding (% of control) [7]: 101% (inactive)
efflux inhibition (fraction of control) [8]: -0.04 (inactive)
inhibition [9]: 11% (inactive)
differentiation response [10]: -3.02% (inactive)

CCSc1nc(O)c(C2OC(=O)c3c2ccc(OC)c3OC)c(=O)n1CC (centres undefined)
double positive events [1]: 69.4%
vesicle binding response [1]: 289% (inactive)
inhibition [2]: -1.79% (inactive)
superoxide response (% of plate) [3]: 86.4% (inactive)
aptamer binding inhibition [4]: 2% (inactive)
response [11]: 15.5% (inactive)
inhibition [5]: -2.62% (inactive)
response [6]: -1.36% (inactive)
binding (% of control) [7]: 101% (inactive)
efflux inhibition (fraction of control) [8]: 0.12 (inactive)
inhibition [9]: 109% (active)
differentiation response [10]: 20% (inactive)

COc1ccc(/C=C2\CCn3c2nc2cc(C(=O)O)ccc2c3=O)cc1OC
double positive events [1]: 60.5%
vesicle binding response [1]: 178% (inactive)
inhibition [2]: 5.61% (inactive)
superoxide response (% of plate) [3]: 108% (inactive)
aptamer binding inhibition [4]: 1% (inactive)
response [11]: 7.98% (inactive)
inhibition [5]: -3.78% (inactive)
response [6]: 0.13% (inactive)
binding (% of control) [7]: 102% (inactive)
efflux inhibition (fraction of control) [8]: 0 (inactive)
inhibition [9]: 2% (inactive)
differentiation response [10]: -8.96% (inactive)

CN(C)C(=O)C(CCN1CCC(O)(c2ccc(Cl)cc2)CC1)(c1ccccc1)c1ccccc1
double positive events [1]: 70.4%
vesicle binding response [1]: 180% (inactive)
inhibition [2]: 44% (inactive)
superoxide response (% of plate) [3]: 86.8% (inactive)
aptamer binding inhibition [4]: 1% (inactive)
inhibition [5]: 2.98% (inactive)
response [6]: 6.9% (inactive)
binding (% of control) [7]: 104% (inactive)
efflux inhibition (fraction of control) [8]: 0.08 (inactive)
inhibition [9]: 2% (inactive)
differentiation response [10]: -3.02% (inactive)

Cc1ccc2nc3c(cc(C(=O)NCC4CCCO4)c(=N)n3CCCOC(C)C)c(=O)n2c1 (centres undefined)
double positive events [1]: 62.1%
vesicle binding response [1]: 176% (inactive)
inhibition [2]: 9.09% (inactive)
superoxide response (% of plate) [3]: 82.4% (inactive)
aptamer binding inhibition [4]: 0% (inactive)
inhibition [5]: -3.18% (inactive)
response [6]: -20.8% (inactive)
binding (% of control) [7]: 100% (inactive)
efflux inhibition (fraction of control) [8]: 0.33 (inactive)
inhibition [9]: 14% (inactive)
differentiation response [10]: -24.4% (inactive)
